{"source": "the supplement of paper PMC12282887", "assay_in_all_cases": "promoter activity interaction Z-score (Lux/OD deviation from empty-vector control); higher = stronger promoter induction by the compound", "key": {"[1]": {"system": "E. coli BW25113 acrABp lux reporter", "outline": "(§1)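 Reporter strains of E. coli BW25113 grew at 37°C in 40 µl LB Lennox in 384-well plates. Readings of OD600 and luminescence were taken every 30 min over 12 h, integrated over 0–8 h (wild type) or 1–9 h (deletion strains), and wells below 10% of the median growth value were excluded. Scores are Z-transformed residuals of growth-normalised luminescence from a fit against a control.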"}, "[2]": {"system": "E. coli BW25113 micFp lux reporter", "outline": "as §1"}, "[3]": {"system": "E. coli BW25113 ompFp lux reporter", "outline": "as §1"}, "[4]": {"system": "E. coli BW25113 robp lux reporter", "outline": "as §1"}, "[5]": {"system": "E. coli BW25113 soxSp lux reporter", "outline": "as §1"}, "[6]": {"system": "E. coli BW25113 tolCp lux reporter", "outline": "as §1"}, "[7]": {"conditions": "19 µg/ml, genetic background: wild type"}, "[8]": {"conditions": "19 µg/ml, genetic background: ΔmarA"}, "[9]": {"conditions": "19 µg/ml, genetic background: Δrob"}, "[10]": {"conditions": "19 µg/ml, genetic background: ΔsoxS"}, "[11]": {"conditions": "38 µg/ml, genetic background: wild type"}, "[12]": {"conditions": "38 µg/ml, genetic background: ΔmarA"}, "[13]": {"conditions": "38 µg/ml, genetic background: Δrob"}, "[14]": {"conditions": "38 µg/ml, genetic background: ΔsoxS"}, "[15]": {"conditions": "76.1 µg/ml, genetic background: wild type"}, "[16]": {"conditions": "76.1 µg/ml, genetic background: ΔmarA"}, "[17]": {"conditions": "76.1 µg/ml, genetic background: Δrob"}, "[18]": {"conditions": "76.1 µg/ml, genetic background: ΔsoxS"}, "[19]": {"conditions": "152.1 µg/ml, genetic background: wild type"}, "[20]": {"conditions": "152.1 µg/ml, genetic background: ΔmarA"}, "[21]": {"conditions": "152.1 µg/ml, genetic background: Δrob"}, "[22]": {"conditions": "152.1 µg/ml, genetic background: ΔsoxS"}}, "note": "± gives the standard deviation of the averaged measurements."}
{"smiles": "COc1cc(C=O)ccc1O", "note": "[Vanillin]", "values": [{"measurement": "promoter activity interaction Z-score", "setting": "[1]; [7]", "value": "-0.0924 ± 0.22"}, {"measurement": "promoter activity interaction Z-score", "setting": "[1]; [8]", "value": "-1.01 ± 0.36"}, {"measurement": "promoter activity interaction Z-score", "setting": "[1]; [9]", "value": "-0.237 ± 0.036"}, {"measurement": "promoter activity interaction Z-score", "setting": "[1]; [10]", "value": "-0.38 ± 0.04"}, {"measurement": "promoter activity interaction Z-score", "setting": "[1]; [11]", "value": "-0.3 ± 0.17"}, {"measurement": "promoter activity interaction Z-score", "setting": "[1]; [12]", "value": "0.134 ± 0.85"}, {"measurement": "promoter activity interaction Z-score", "setting": "[1]; [13]", "value": "-0.312 ± 0.14"}, {"measurement": "promoter activity interaction Z-score", "setting": "[1]; [14]", "value": "-0.79 ± 0.35"}, {"measurement": "promoter activity interaction Z-score", "setting": "[1]; [15]", "value": "-0.108 ± 0.02"}, {"measurement": "promoter activity interaction Z-score", "setting": "[1]; [16]", "value": "-0.501 ± 0.51"}, {"measurement": "promoter activity interaction Z-score", "setting": "[1]; [17]", "value": "-0.406 ± 0.017"}, {"measurement": "promoter activity interaction Z-score", "setting": "[1]; [18]", "value": "-0.409 ± 0.11"}, {"measurement": "promoter activity interaction Z-score", "setting": "[1]; [19]", "value": "0.0819 ± 0.4"}, {"measurement": "promoter activity interaction Z-score", "setting": "[1]; [20]", "value": "-0.204 ± 0.85"}, {"measurement": "promoter activity interaction Z-score", "setting": "[1]; [21]", "value": "-0.28 ± 0.056"}, {"measurement": "promoter activity interaction Z-score", "setting": "[1]; [22]", "value": "-0.339 ± 0.24"}, {"measurement": "promoter activity interaction Z-score", "setting": "[2]; [7]", "value": "0.414 ± 0.3"}, {"measurement": "promoter activity interaction Z-score", "setting": "[2]; [8]", "value": "0.0708 ± 0.21"}, {"measurement": "promoter activity interaction Z-score", "setting": "[2]; [9]", "value": "0.348 ± 0.34"}, {"measurement": "promoter activity interaction Z-score", "setting": "[2]; [10]", "value": "0.261 ± 0.29"}, {"measurement": "promoter activity interaction Z-score", "setting": "[2]; [11]", "value": "0.827 ± 0.47"}, {"measurement": "promoter activity interaction Z-score", "setting": "[2]; [12]", "value": "0.117 ± 0.12"}, {"measurement": "promoter activity interaction Z-score", "setting": "[2]; [13]", "value": "0.608 ± 0.26"}, {"measurement": "promoter activity interaction Z-score", "setting": "[2]; [14]", "value": "0.255 ± 0.57"}, {"measurement": "promoter activity interaction Z-score", "setting": "[2]; [15]", "value": "1.55 ± 0.57"}, {"measurement": "promoter activity interaction Z-score", "setting": "[2]; [16]", "value": "0.0617 ± 0.059"}, {"measurement": "promoter activity interaction Z-score", "setting": "[2]; [17]", "value": "0.54 ± 0.19"}, {"measurement": "promoter activity interaction Z-score", "setting": "[2]; [18]", "value": "0.822 ± 0.14"}, {"measurement": "promoter activity interaction Z-score", "setting": "[2]; [19]", "value": "1.67 ± 0.3"}, {"measurement": "promoter activity interaction Z-score", "setting": "[2]; [20]", "value": "0.484 ± 0.14"}, {"measurement": "promoter activity interaction Z-score", "setting": "[2]; [21]", "value": "1.27 ± 0.44"}, {"measurement": "promoter activity interaction Z-score", "setting": "[2]; [22]", "value": "1.36 ± 0.11"}, {"measurement": "promoter activity interaction Z-score", "setting": "[3]; [7]", "value": "-0.994 ± 0.24"}, {"measurement": "promoter activity interaction Z-score", "setting": "[3]; [8]", "value": "-1.33 ± 0.62"}, {"measurement": "promoter activity interaction Z-score", "setting": "[3]; [9]", "value": "-1.05 ± 0.28"}, {"measurement": "promoter activity interaction Z-score", "setting": "[3]; [10]", "value": "-0.69 ± 0.026"}, {"measurement": "promoter activity interaction Z-score", "setting": "[3]; [11]", "value": "-0.89 ± 0.22"}, {"measurement": "promoter activity interaction Z-score", "setting": "[3]; [12]", "value": "-1.03 ± 0.49"}, {"measurement": "promoter activity interaction Z-score", "setting": "[3]; [13]", "value": "-0.857 ± 0.061"}, {"measurement": "promoter activity interaction Z-score", "setting": "[3]; [14]", "value": "-0.75 ± 0.044"}, {"measurement": "promoter activity interaction Z-score", "setting": "[3]; [15]", "value": "-0.551 ± 0.35"}, {"measurement": "promoter activity interaction Z-score", "setting": "[3]; [16]", "value": "-1.2 ± 0.46"}, {"measurement": "promoter activity interaction Z-score", "setting": "[3]; [17]", "value": "-0.873 ± 0.084"}, {"measurement": "promoter activity interaction Z-score", "setting": "[3]; [18]", "value": "-0.372 ± 0.057"}, {"measurement": "promoter activity interaction Z-score", "setting": "[3]; [19]", "value": "-0.504 ± 0.27"}, {"measurement": "promoter activity interaction Z-score", "setting": "[3]; [20]", "value": "-0.917 ± 0.56"}, {"measurement": "promoter activity interaction Z-score", "setting": "[3]; [21]", "value": "-0.507 ± 0.057"}, {"measurement": "promoter activity interaction Z-score", "setting": "[3]; [22]", "value": "0.0107 ± 0.52"}, {"measurement": "promoter activity interaction Z-score", "setting": "[4]; [7]", "value": "-0.0267 ± 0.12"}, {"measurement": "promoter activity interaction Z-score", "setting": "[4]; [8]", "value": "-0.748 ± 0.21"}, {"measurement": "promoter activity interaction Z-score", "setting": "[4]; [9]", "value": "-0.428 ± 0.024"}, {"measurement": "promoter activity interaction Z-score", "setting": "[4]; [10]", "value": "-0.184 ± 0.93"}, {"measurement": "promoter activity interaction Z-score", "setting": "[4]; [11]", "value": "-0.354 ± 0.066"}, {"measurement": "promoter activity interaction Z-score", "setting": "[4]; [12]", "value": "0.11 ± 0.23"}, {"measurement": "promoter activity interaction Z-score", "setting": "[4]; [13]", "value": "-0.287 ± 0.54"}, {"measurement": "promoter activity interaction Z-score", "setting": "[4]; [14]", "value": "-0.138 ± 0.42"}, {"measurement": "promoter activity interaction Z-score", "setting": "[4]; [15]", "value": "-0.265 ± 0.18"}, {"measurement": "promoter activity interaction Z-score", "setting": "[4]; [16]", "value": "-0.307 ± 0.11"}, {"measurement": "promoter activity interaction Z-score", "setting": "[4]; [17]", "value": "-0.399 ± 0.16"}, {"measurement": "promoter activity interaction Z-score", "setting": "[4]; [18]", "value": "-0.0986 ± 0.36"}, {"measurement": "promoter activity interaction Z-score", "setting": "[4]; [19]", "value": "0.841 ± 1.6"}, {"measurement": "promoter activity interaction Z-score", "setting": "[4]; [20]", "value": "0.111 ± 0.07"}, {"measurement": "promoter activity interaction Z-score", "setting": "[4]; [21]", "value": "-0.463 ± 0.3"}, {"measurement": "promoter activity interaction Z-score", "setting": "[4]; [22]", "value": "0.223 ± 0.32"}, {"measurement": "promoter activity interaction Z-score", "setting": "[5]; [7]", "value": "-0.29 ± 0.1"}, {"measurement": "promoter activity interaction Z-score", "setting": "[5]; [8]", "value": "-0.185 ± 0.056"}, {"measurement": "promoter activity interaction Z-score", "setting": "[5]; [9]", "value": "0.0115 ± 0.23"}, {"measurement": "promoter activity interaction Z-score", "setting": "[5]; [10]", "value": "-0.409 ± 0.11"}, {"measurement": "promoter activity interaction Z-score", "setting": "[5]; [11]", "value": "-0.279 ± 0.037"}, {"measurement": "promoter activity interaction Z-score", "setting": "[5]; [12]", "value": "-0.201 ± 0.018"}, {"measurement": "promoter activity interaction Z-score", "setting": "[5]; [13]", "value": "0.0294 ± 0.17"}, {"measurement": "promoter activity interaction Z-score", "setting": "[5]; [14]", "value": "-0.314 ± 0.082"}, {"measurement": "promoter activity interaction Z-score", "setting": "[5]; [15]", "value": "-0.117 ± 0.062"}, {"measurement": "promoter activity interaction Z-score", "setting": "[5]; [16]", "value": "-0.32 ± 0.06"}, {"measurement": "promoter activity interaction Z-score", "setting": "[5]; [17]", "value": "-0.186 ± 0.072"}, {"measurement": "promoter activity interaction Z-score", "setting": "[5]; [18]", "value": "-0.321 ± 0.11"}, {"measurement": "promoter activity interaction Z-score", "setting": "[5]; [19]", "value": "-0.196 ± 0.03"}, {"measurement": "promoter activity interaction Z-score", "setting": "[5]; [20]", "value": "-0.205 ± 0.12"}, {"measurement": "promoter activity interaction Z-score", "setting": "[5]; [21]", "value": "-0.225 ± 0.11"}, {"measurement": "promoter activity interaction Z-score", "setting": "[5]; [22]", "value": "-0.367 ± 0.18"}, {"measurement": "promoter activity interaction Z-score", "setting": "[6]; [7]", "value": "0.0479 ± 0.73"}, {"measurement": "promoter activity interaction Z-score", "setting": "[6]; [8]", "value": "-0.119 ± 0.31"}, {"measurement": "promoter activity interaction Z-score", "setting": "[6]; [9]", "value": "0.58 ± 0.34"}, {"measurement": "promoter activity interaction Z-score", "setting": "[6]; [10]", "value": "0.597 ± 0.78"}, {"measurement": "promoter activity interaction Z-score", "setting": "[6]; [11]", "value": "0.657 ± 0.53"}, {"measurement": "promoter activity interaction Z-score", "setting": "[6]; [12]", "value": "0.25 ± 0.54"}, {"measurement": "promoter activity interaction Z-score", "setting": "[6]; [13]", "value": "0.749 ± 0.62"}, {"measurement": "promoter activity interaction Z-score", "setting": "[6]; [14]", "value": "-0.627 ± 0.44"}, {"measurement": "promoter activity interaction Z-score", "setting": "[6]; [15]", "value": "0.993 ± 0.047"}, {"measurement": "promoter activity interaction Z-score", "setting": "[6]; [16]", "value": "-0.352 ± 0.71"}, {"measurement": "promoter activity interaction Z-score", "setting": "[6]; [17]", "value": "-0.533 ± 0.45"}, {"measurement": "promoter activity interaction Z-score", "setting": "[6]; [18]", "value": "0.305 ± 0.97"}, {"measurement": "promoter activity interaction Z-score", "setting": "[6]; [19]", "value": "-0.199 ± 0.18"}, {"measurement": "promoter activity interaction Z-score", "setting": "[6]; [20]", "value": "-0.469 ± 1"}, {"measurement": "promoter activity interaction Z-score", "setting": "[6]; [21]", "value": "0.503 ± 0.78"}, {"measurement": "promoter activity interaction Z-score", "setting": "[6]; [22]", "value": "1.07 ± 1.8"}]}
